A selection: hits, their analogues and other compounds. The true share with any hit is near 5.4%.
Calb FLC: C. albicans growth modulation with fluconazole; C. albicans CaCi-2 (fluconazole-resistant clinical isolate) + fluconazole, Alamar Blue growth, 48 h; growth inhibition, % (no concentration beside the values); hit rate 0.57% among 300,000; AID 1979;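 active = growth inhibition above about 58% in most replicates, limit read from the data, passing the limit was not always enough; inconclusive = exactly half the replicates above a set limit; inactive = most replicates below a set limit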;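 also: all wells also contain fluconazole at 8 µg/ml as a sub-toxic cotreatment; 0% = median of DMSO wells and 100% = median of geldanamycin control wells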
PP5 inh: inhibitors of human protein phosphatase 5 (PP5); inhibition, % at 6.7 µM; P53041; purified PP5c, OMFP substrate fluorescence; hit rate 0.18% among 320,000; AID 1987;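 active = inhibition above the campaign's mean inhibition across all tested compounds plus 3 SD, cut at about 9.5% in these data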;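 also: 0% = DMSO only and 100% = 100 µM cantharidin control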
PP1 counter: PP1-alpha (human) inhibition in PP5 counter-screen; P62136; purified PP1alpha, OMFP fluorescence; inhibition, % at 6.7 µM; hit rate 0.9% among 320,000; AID 2235;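 active = inhibition above the mean inhibition of all tested compounds plus 3 SD, computed separately for each screening campaign, cut at about 15% in these data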
Target sequence (P62136 whole entry, looked up): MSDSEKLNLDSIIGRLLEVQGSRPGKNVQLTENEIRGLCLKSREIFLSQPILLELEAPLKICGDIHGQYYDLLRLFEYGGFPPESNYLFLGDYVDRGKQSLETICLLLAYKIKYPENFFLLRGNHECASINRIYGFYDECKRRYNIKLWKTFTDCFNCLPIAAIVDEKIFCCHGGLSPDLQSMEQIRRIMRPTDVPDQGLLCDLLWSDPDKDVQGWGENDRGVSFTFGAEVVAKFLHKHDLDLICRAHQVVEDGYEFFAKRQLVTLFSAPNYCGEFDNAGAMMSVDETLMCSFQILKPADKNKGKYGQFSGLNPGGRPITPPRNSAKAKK
ALR H2O2 inh: blocks human ALR sulfhydryl oxidase activity | AID 485317 | purified ALR, DTT oxidation, H2O2 HRP-luminol luminescence | hit rate 3.8% among 290,000 | inhibition, % (concentration not given with the values) | P55789;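 active = mean replicate inhibition above about 79%, with every replicate also reaching it, limit read from the data; inconclusive = only one of the two criteria met; inactive = mean below limit and not every replicate reaching it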
CSC inhib: cancer stem cell inhibition; cancer stem cell-like cells viability, luminescence; inhibition, % at 7.5 µM; hit rate 1.1% among 300,000; in the data active = inhibition above about 75%; inconclusive = no clear call, values can overlap the other calls; tested in HMLE shEcad cells
* marks the source's active call; other numbers are inactive results; ? = inconclusive; / = not tested or not shown.

SMILES	Calb FLC	PP5 inh	PP1 counter	ALR H2O2 inh	CSC inhib
O=C(/C=C/c1ccccc1)NC(=S)NNC(=O)c1cccnc1	-3.5	0.8	11.4	?	-0.8
Oc1ccc(Br)cc1-c1n[nH]c(=S)n1Cc1ccccc1	18.4	5.3	-0.6	/	-0.8
COc1cccc(NC(=O)COc2ccc3c(c2)CCC3)c1	100.5*	-3.2	-0.4	-5.4	/
O=[N+]([O-])c1ccc(/C([O-])=C(/C(=S)Nc2ccccc2F)[n+]2ccccc2)cc1	0.7	-2.2	0.6	-1.8	-17.6
O=[N+]([O-])c1cc(C(F)(F)F)ccc1NCCCCNS(=O)(=O)c1ccc(Cl)cc1	5.7	3.1	5.8	-2.0	/
O=c1n(CCCN2CCN(c3cccc(Cl)c3)CC2)nc2ccccn12	/	-0.3	0.8	93.2*	6.5
CC(=O)c1ccc(NC(=O)C(C)n2c3ccccc3c3nc(=O)cc(C)n32)cc1 (stereo not drawn)	-4.8	-1.1	-2.8	5.4	0.0
COc1ccc(F)cc1S(=O)(=O)n1nnc2ccccc21	-2.9	2.1	-7.5	-2.6	16.5
CC1CN(S(=O)(=O)c2cccc(-c3cn4ccccc4n3)c2)CC(C)O1 (stereo not drawn)	1.2	-0.9	-3.1	-9.0	9.7
S=c1[nH]nc(-c2ccc(Cl)cc2)n1/N=C/C=C/c1ccco1	46.5	2.9	-6.0	98.7*	-10.0
O=C1C(=O)N(CCN2CCOCC2)C(c2cccnc2)/C1=C(/O)c1ccc(Cl)cc1 (stereo not drawn)	-7.2	1.8	0.7	2.3	-6.9
Cc1cc(=O)[nH]c(SCC(=O)Nc2cccc(C(F)(F)F)c2)n1	-2.6	-0.8	-4.4	-14.9	10.0
Cc1ccc(NC(=O)Cn2nnc(C(=O)Nc3ccc(C)c(C)c3)c2N)cc1	-25.9	0.9	16.2*	-6.7	-4.8
CCOC(=O)CN(C(=O)CSc1nnc(CNc2ccc(C)cc2C)o1)c1ccccc1	?	1.4	0.2	96.4*	2.4
Cc1ccc(-c2nnc(SCC(=O)N3CCOCC3)nc2-c2ccc(C)cc2)cc1	-0.5	3.4	-2.8	95.1*	/
O=C(Cc1nc2ccccc2s1)c1ccc(O)cc1O	91.3*	1.3	0.2	10.6	16.5
COc1cc(O)c(C(=O)/C=C/c2ccccc2)c(OC)c1	0.7	4.1	3.1	7.4	-11.4
CC(/C=N/n1c(-c2n[nH]c3c2CCC3)n[nH]c1=S)=C\c1ccco1	0.9	2.4	-0.9	93.5*	-8.1
CC(C)c1ccc(S(=O)(=O)N2CCN(CC(=O)Nc3ccc(Cl)cc3F)CC2)cc1	/	6.3	5.9	-2.3	-13.3
CCNc1ccc(S(=O)(=O)N(C)C)cc1NCC(=O)Nc1c(F)cccc1F	-16.1	0.5	2.5	/	7.5
CC1(CCc2ccccc2)NC(=S)N(c2ccccc2)N1 (stereo not drawn)	14.7	-2.8	-2.8	98.7*	70.2
COc1cc(OC)c(C(=O)Nc2ccc(S(=O)(=O)Nc3ncccn3)cc2)cc1OC	-1.1	0.7	-2.3	-12.1	-8.6
Cc1ccc(N2C(=O)CSC2c2cccnc2)cc1F (stereo not drawn)	-9.0	6.3	-5.4	99.5*	-2.4
CCC(=O)N1CCc2cc(S(=O)(=O)CCC(=O)Nc3ccc(CC)cc3)ccc21	1.8	-1.7	-3.2	-1.1	-17.1
O=C(OCCOc1ccc(Br)cc1)c1ccc(Cl)nc1	109.5*	3.2	0.8	-1.0	-9.7
SMILES	Calb FLC	PP5 inh	PP1 counter	ALR H2O2 inh	CSC inhib
Cc1ccc(N(CC(=O)Nc2cc(C)ccc2C)S(C)(=O)=O)cc1	8.6	5.3	0.0	/	-7.3
COC(=O)c1cc(S(=O)(=O)N2CCCCC2C)c[nH]1 (stereo not drawn)	-1.1	0.9	-4.6	-1.1	-9.7
CC(=O)Nc1ccc(SCC(=O)c2cc(C)n(C)c2C)cc1	4.2	3.5	-1.1	98.9*	10.3
Fc1ccc(-c2csc(NC3=NCCC3)n2)cc1	-0.4	0.7	1.9	97.4*	0.9
Cc1ccc(Cn2ccsc2=NC(=O)COC(=O)c2ccc(NC(=O)CC#N)cc2)cc1	-6.9	-0.4	5.6	52.1	/
O=[N+]([O-])c1ccc(O)c2cccnc12	21.5	1.1	-1.1	-30.8	1.3
Cc1ccc(NC(=O)CCC(=O)N/N=C/c2cccs2)cc1	-6.6	3.4	-0.2	-2.6	-6.5
CCOC(=O)/C(=C\c1cn(C)c2ccccc12)[N+](=O)[O-]	-6.0	1.6	1.6	95.5*	21.0
COc1ccc(NC(=O)c2cc(-c3ccccc3)oc2C)cc1	-7.7	3.6	2.0	60.2	-7.1
Cc1oc(-c2ccc(Cl)cc2)nc1CS(=O)CC(=O)NCc1cccs1 (stereo not drawn)	1.7	2.0	-2.0	99.1*	-1.8
Cc1cccc(N2CCN(C(=O)c3ccc(CS(=O)(=O)c4ccccc4C)o3)CC2C)c1 (stereo not drawn)	11.2	3.2	3.8	94.8*	-10.0
